Results on 40 molecules are retold here after PubChem BioAssay (Tox21).

The structures appear in SMILES notation. Results filed as inconclusive are left out. Calls of active or inactive are those of the source. The call rests on the fitted dose curve; in most records, active means well fitted cell-killing curve with a large enough effect in the repeat runs; inconclusive means weak or mixed curves, or effect the other way; inactive means no such curve, though single readings can be large or run the other way.
On the % scale 0 is the no-effect control and ±100 the full control effect.

The nature of the experiment: qHTS assay to identify small molecule antagonists of the vitamin D receptor (VDR) signaling pathway - cell viability counter screen (AID 743225). Further: nearly all actives have a fitted effect of over 50% in size. To be noted: VDR-bla HEK293T viability, CellTiter-Glo luminescence, 16 h; series mostly up to 61 µM; viability change, negative = cytotoxic: at the top concentration. From the text: U.S. Tox21 Program National Center for Advancing Translational Sciences [NCATS] NIH Chemical Genomics Center [NCGC] U.S. Environmental Protection Agency [EPA] National Institutes of Environmental Health Sciences [NIEHS] National Toxicology Program [NTP] U.S. Food and Drug Administration [FDA] Tox21 Assay Overview: The vitamin D receptor (VDR), a member of nuclear hormone receptor superfamily, plays a critical role in calcium homeostasis and bone metabolism. It is also involved in cell differentiation and growth, and thrombogenicity. To identify the compounds that inhibit VDR signaling, the VDR-UAS-bla HEK 293T cell line (Invitrogen, Carlsbad, CA, USA) containing a beta-lactamase reporter gene under the control of an upstream activator sequence (UAS) was used to screen the Tox21 10K compound library. The cytotoxicity of the Tox21 compound library against the VDR-bla cell line was tested in parallel by measuring the cell viability using CellTiter-Glo assay (Promega, Madison, WI) in the same wells.
Tox21 Assay Protocol Summary: VDR-bla cells were dispensed at 2,000 cells/5 uL of assay medium per well into black wall/clear-bottom 1536-well plates using a Multidrop Combi (Thermo Fisher Scientific, Waltham, MA) dispenser. After the assay plates were incubated at a 37C and 5% CO2 for 4 h, 23 nL of compounds dissolved in DMSO, positive controls or DMSO only was transferred to the assay plate by a Pintool station (Kalypsys, San Diego, CA), followed by addition of 1 uL of 1-alpha, 25-Dihydroxy Vitamin D3 (3 nM, final concentration in the wells) using a Bioraptr Flying Reagent Dispenser (FRD) workstation (Beckman Coulter, Indianapolis, IN). The plates were incubated at 37C and 5% CO2 for 16 h, and then 1 uL of LiveBLAzerTM B/G FRET substrate was added using a Bioraptr FRD. The plates were incubated at room temperature for 2 h and fluorescence intensity was measured by an Envision plate reader (PerkinElmer, Shelton, CT). For cell viability readout that measures cytotoxicity, 3 ul/well of CellTiter-Glo reagent was added into the assay plates using a Bioraptr FRD. After 30 min incubation at room temperature, the luminescence intensity in the plates was measured using a ViewLux plate reader (PerkinElmer).
For the molecule `O=C(O)c1ccc(C(=O)O)cc1`, the call was inactive.

As to `CCC(O)OC(O)CC` (stereo not given), the result was inactive. Consider `CCC(O)OCCCOC` (stereo not given), for which the molecule was called inactive. On to `CC(=O)CC(=O)Nc1ccccc1`, for which the outcome was inactive.

With `CCCCC(CC)COC(=O)C(C#N)=C(c1ccccc1)c1ccccc1` (stereo not given), the molecule was classed as inactive. On to `CCc1ccc(CCOc2ccc(CC3SC(=O)NC3=O)cc2)nc1` (stereo not given), for which the outcome was inactive.

On to `C#C[C@]1(O)CC[C@H]2[C@@H]3CCC4=CC(=O)CC[C@@H]4[C@H]3CC[C@@]21C`, for which the molecule was called inactive. Regarding `CCCCCCCCCCCCCCO`, the outcome was inactive. Regarding `O=C1CCC(N2C(=O)c3ccccc3C2=O)C(=O)N1` (stereo not given), the outcome was inactive.

As for `Fc1ccc(Br)cc1`, the “viability change, negative = cytotoxic” value was 10.3% (inactive). As to `c1ccc(OCCOc2ccccc2)cc1`, the outcome was inactive.

`Cc1ccc(N(C)C)cc1`: the molecule was called inactive. On to `CCCCCCCCCCCCCCCO`, for which the result was inactive. Turning to `O=P(OC(CCl)CCl)(OC(CCl)CCl)OC(CCl)CCl`, the molecule was called inactive.

In the case of `O=C(O)[C@H](O)[C@@H](O)[C@H](O)[C@H](O)CO`, the result was inactive. With `OCc1cccnc1`, the molecule was classed as inactive. With `CC1=CCC2CC1C2(C)C` (stereo not given), the “viability change, negative = cytotoxic” value was -0.316% (inactive). For the molecule `CC(O)COCC(C)O` (stereo not given), the outcome was inactive. As for `OC[C@H]1O[C@@](CO)(O[C@H]2O[C@H](CO)[C@@H](O)[C@H](O)[C@H]2O)[C@@H](O)[C@@H]1O`, the molecule was classed as inactive. For the molecule `O=C(OCCOCCOC(=O)c1ccccc1)c1ccccc1`, the outcome was inactive. Still for that read-out and setting: the value for `CCCCCC(N)=O` was “inactive”.

As for `c1ccc2scnc2c1`, the “viability change, negative = cytotoxic” value is 6.1% (inactive). Consider `Nc1ccccc1[N+](=O)[O-]`, for which the result was inactive.

With `CCN(CC)c1ccc(C(=O)c2ccccc2C(=O)O)c(O)c1`, the result was inactive. For the molecule `c1ccc2c(c1)ccc1ccccc12`, the outcome was inactive. Take `CCN(CC)CCCC(C)Nc1ccnc2cc(Cl)ccc12` (stereo not given): the “viability change, negative = cytotoxic” value was 1.4% [at 28.5 µM] (inactive). With `CCCCC(CC)CO` (stereo not given), the molecule was called inactive. As for `O=C(O)CCCC[C@@H]1SC[C@@H]2NC(=O)N[C@@H]21`, the call was inactive. As for `O=c1[nH]c(=O)n([C@H]2CCCO2)cc1F`, the molecule was called inactive. Consider `CCCCN(CCCC)CCCC`, for which the call was inactive.

`CC[C@H](C)C(=O)O[C@H]1C[C@@H](C)C=C2C=C[C@H](C)[C@H](CC[C@@H]3C[C@@H](O)CC(=O)O3)[C@H]21`: the call was inactive. Turning to `CSCCC=O`, the outcome was inactive. For `O=C(O)c1cc(=O)c2c(OCC(O)COc3cccc4oc(C(=O)O)cc(=O)c34)cccc2o1`, the molecule was classed as inactive.

On to `CCCC(C)=O`, for which the call was inactive. Turning to `CC1=CC(=O)NS(=O)(=O)O1`, the molecule was called inactive. Regarding `CCCCCC/C(C=O)=C\c1ccccc1`, the “viability change, negative = cytotoxic” value is 11.3% (inactive). For `OCCOCCOCCO`, the molecule was called inactive. For the molecule `O=c1[nH]nnc2ccccc12`, the result was inactive.

As for `CN(C)CCOCCN(C)C`, the call was inactive. In the case of `Cc1cccc(O)c1`, the “viability change, negative = cytotoxic” value was -1.28% [at 78.8 µM] (inactive).
